Shown are actives, neighbours in structure and some others; about 19% of the full set was active somewhere.
TDP1 cell noCPT = qHTS for Inhibitors of human tyrosyl-DNA phosphodiesterase 1 (TDP1): qHTS in cells in absence of CPT | DT40 Tdp1-/- hTDP1 cells, no CPT, ATP luminescence, 48 h | Potency, µM (doses to about 46.2 µM), for inactives: at the top dose activity change, negative = growth inhibition, hits mostly inhibitors | 420,000 compounds, 15% hits | AID 686978, 2013; also: potency is read from the fitted curve at half-maximal effect; nearly all actives have a fitted effect of over 55% in size
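Readout: luminescence from CellTiter-Glo after 30 min in the dark at RT. Cells: DT40 Tdp1-/- with stable hTDP1, 400/well. Exposure: compounds alone, ≥48 hr, 37 °C.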
TDP1 inh = TDP1 (human) enzyme inhibition; Q9NUW8; recombinant TDP1, AlphaScreen DNA substrate cleavage; Potency, µM (highest dose often 130 µM), for inactives: at the top dose activity change, negative = inhibition, most hits filed as inhibitors; 350,000 compounds, 0.28% hits; AID 485290; also: potency is read from the fitted curve at half-maximal effect; nearly all actives have a fitted effect of over 40% in size
Target sequence (Q9NUW8 whole entry, looked up): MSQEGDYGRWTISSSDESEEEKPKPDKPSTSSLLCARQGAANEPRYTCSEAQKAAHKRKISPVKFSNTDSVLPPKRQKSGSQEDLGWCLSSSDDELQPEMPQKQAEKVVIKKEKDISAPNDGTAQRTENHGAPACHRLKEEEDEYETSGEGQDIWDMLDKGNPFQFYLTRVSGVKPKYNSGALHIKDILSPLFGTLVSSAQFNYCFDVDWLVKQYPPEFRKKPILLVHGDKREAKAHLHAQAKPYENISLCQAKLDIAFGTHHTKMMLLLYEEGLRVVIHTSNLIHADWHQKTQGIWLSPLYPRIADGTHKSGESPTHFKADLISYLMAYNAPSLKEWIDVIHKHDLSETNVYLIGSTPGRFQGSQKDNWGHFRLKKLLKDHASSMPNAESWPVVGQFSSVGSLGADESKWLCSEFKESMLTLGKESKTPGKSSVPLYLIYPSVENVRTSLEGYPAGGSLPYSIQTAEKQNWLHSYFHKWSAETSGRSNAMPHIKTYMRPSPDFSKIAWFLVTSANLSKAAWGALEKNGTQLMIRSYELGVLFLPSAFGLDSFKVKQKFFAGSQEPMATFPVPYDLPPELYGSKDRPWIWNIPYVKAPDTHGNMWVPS
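Recombinant human Tdp1 (E. coli-expressed, 1 nM final) preincubated with compounds 15 min at room temperature, then 5'-biotin/3'-phosphotyrosine-FITC DNA substrate (15 nM final) added for 5 min. AlphaScreen beads (10 ug/ml final) added 10 min; cleavage lowers signal.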
ELG1 DNA repair = inhibitors of ELG1-dependent DNA repair in HEK293T cells; HEK293T ELG1-luciferase reporter, luminescence, 16 h; DNA damage induced by 5-fluorouridine; Potency, µM (doses to about 46.1 µM), inactives show at the highest dose activity change, negative = inhibition, actives largely listed as inhibitors; 330,000 compounds, 2.3% hits; AID 504467; also: potency is read from the fitted curve at half-maximal effect; nearly all actives have a fitted effect of over 55% in size
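Cells (2,000 per well) received 5-fluorouridine plus test compound or DMSO and were incubated 16 hr at 37 °C, 5% CO2. Luciferase activity was read by luminescence 30 min after ONE-Glo addition; signal suppression marked inhibition of damage-induced ELG1 function.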
IL-1B inflam inh = blocks inflammasome-driven IL-1 beta release; THP-1 LPS/ATP IL-1B secretion, AlphaLISA, 16 h; active compounds read low; activity change, % at 57.5 µM; 360,000 compounds, 4.7% hits; in the data active = activity change below about -50%; inconclusive = mostly about -30% to -49%
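Secreted IL-1B measured by AlphaLISA bead assay after 16 h compound exposure of THP-1 cells; compounds (final up to 57.5 uM) added 1 h before LPS (250 ng/mL) and ATP (1.25 mM) stimulation; lower signal means less secretion.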
Giardia kill = Giardia lamblia killing; Giardia lamblia trophozoite viability; activity change, % at 7.66 µM, hits read low; 340,000 compounds, 0.15% hits; AID 540267; in the data active = activity change below about -80%; inconclusive = between about -30% and that limit;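 also: parasites exposed to compound for two days anaerobically before the ATP read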
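Luminescent ATP signal served as the viability read-out, measured 15-30 min after adding ATP detection reagent to trophozoites that had been incubated with compounds for 48 hrs at 37 deg C anaerobically at 100 cells/well.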
DT40 TDP1 CPT = growth inhibition of DT40 Tdp1-/-;hTDP1 cells with camptothecin (screen for TDP1 inhibitors); AID 686979; Potency, µM (series often up to 46.2 µM), for the others: top-dose activity change, negative = growth inhibition, hits mostly inhibitors; chicken DT40 Tdp1-/-;hTDP1 cells + 20 nM CPT, ATP luminescence, 48 h; 420,000 compounds, 12% hits; also: potency is read from the fitted curve at half-maximal effect; nearly all actives have a fitted effect of over 55% in size
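Chicken DT40 Tdp1-/- cells complemented with human TDP1, 400 cells/well, exposed to compounds plus 20 nM camptothecin for at least 48 h at 37 C; viability read as ATP content by CellTiter-Glo luminescence.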
Active calls of the source: *; ? = inconclusive; nt = no result shown; [ ] = another dose, or the depositor's remark. Unless noted, calls follow the shape of the dose curve; as a rule, active = well fitted curve in the direction sought with a large enough effect; inconclusive = small, poorly fitted or top-dose-only effect, or another doubt; inactive = no such curve, though single readings can be large; an effect the other way counts as inactive or inconclusive. % is scaled to controls: 0 for no effect and ±100 for the full control effect.

SMILES	TDP1 cell noCPT	TDP1 inh	ELG1 DNA repair	IL-1B inflam inh	Giardia kill	DT40 TDP1 CPT
O=C1C(=Cc2ccc(Cl)cc2)Cc2ccccc21	-11%	nt	nt	17	nt	-4%
COc1ccc2nc3oc(C(=O)Nc4cccc(C(F)(F)F)c4)cc3cc2c1	12µM*	4%	nt	nt	nt	13µM*
CC(C)CCNC(=O)CCC(=O)NNc1nc2ccccc2c2nc(-c3ccccc3)nn12	21µM*	9%	2%	-2	-15	21µM*
COc1ccc(N2C(=O)C(C)(C)C2c2c(O)ccc3ccccc23)cc1 (centres undefined)	16µM*	nt	-3%	-26	13	21µM*
O=C(/C=C/c1ccc(Cl)c([N+](=O)[O-])c1)Nc1cccnc1	-25%	nt	?	-53*	-7	-25%
CN(C(=O)c1ccc(-c2nn(C)c(=O)c3ccccc23)cc1)c1ccccc1	16µM*	7%	?	47	-11	?
CCCNC(=O)c1ccc(N2CCC3(CC2)CC(c2ccccc2)=NO3)c([N+](=O)[O-])c1	?	nt	?	?	-3	21µM*
CCCCCSc1ncnc2c1sc1nc(N3CCOCC3)c3c(c12)CCCC3	-8%	0%	nt	nt	nt	-2%
O=C(CC1C(=O)OCCN1Cc1ccccc1)Nc1ccc(F)cc1 (centres undefined)	-2%	2%	nt	nt	nt	?
O=c1ccn(-c2cccc(C(F)(F)F)c2)nc1-c1ccn(-c2cccc(Cl)c2)n1	?	6%	?	-4	5	?
O=S(=O)(c1ccccc1Cl)N1CCN(c2nc(-c3cccs3)nc3ccccc23)CC1	10µM*	0%	nt	nt	-5	7.9µM*
COc1cc(Cl)ccc1OC1(C)CCN(Cc2ccc(-c3ccccn3)cc2)C1 (centres undefined)	15µM*	nt	nt	-13	nt	?
O=C(CSC1=Nc2ccccc2C2=NC(Cc3ccccc3)C(=O)N12)Nc1cccc(Cl)c1 (centres undefined)	26µM*	4%	nt	nt	nt	16µM*
CCN(c1ccccc1)S(=O)(=O)c1cc(C(=O)OC(C)C(=O)Nc2ccc3c(c2)OCCO3)ccc1C (centres undefined)	16µM*	nt	?	16	-3	?
CC(C)N1CCc2c(sc(NC(=O)c3ccc([N+](=O)[O-])o3)c2C(N)=O)C1	nt	7%	?	nt	nt	nt
COc1ccc(NS(=O)(=O)c2ccc(C)c(C(=O)NC3CCN(Cc4ccccc4)CC3)c2)cc1	?	1%	-19%	12	1	16µM*
COc1cc(Cl)ccc1OCc1cc(C(=O)N(C)CCc2cnn(C)c2)no1	-1%	4%	?	0	11	?
CCCCn1c(CN2CCN(c3cccc(Cl)c3)CC2)nc2c1c(=O)n(C)c(=O)n2C	6.5µM*	8%	?	-8	12	7.3µM*
Cc1cc(Cl)ccc1OC(C)C(=O)Nc1ccc([N+](=O)[O-])cn1 (centres undefined)	?	0%	-10%	-69*	-4	?
CC(C)NS(=O)(=O)c1ccc(NC(=S)NC(=O)c2ccc(-c3ccccc3)cc2)cc1	14µM*	4%	?	27	12	11µM*
COc1ccc(Cl)cc1NC(=O)C(C)N1CCN(c2ccccn2)CC1 (centres undefined)	18µM*	nt	?	-5	15	?
Cc1ccc(NC(=O)c2ccc3c(c2)NC(=O)c2ccccc2S3)c(Cl)c1	3.3µM*	0%	nt	nt	nt	3.7µM*
COc1cccc(NC(=O)CCN2CCN(c3ccccc3F)CC2)c1	-12%	7%	-1%	5	?	-29%
COc1ccc(CN(C)C(=O)CCNS(=O)(=O)c2ccccc2)c(OC)c1	-31%	nt	nt	-12	nt	-23%
Cn1cnnc1SCC(=O)Nc1nc(-c2ccccc2)cs1	?	35µM*	16%	19	-5	-9%
SMILES	TDP1 cell noCPT	TDP1 inh	ELG1 DNA repair	IL-1B inflam inh	Giardia kill	DT40 TDP1 CPT
Cc1ccc(NC(=O)/C(C#N)=C/c2cc(C)n(-c3ccc(Br)cc3)c2C)cc1C	5.8µM*	7%[12.3 µM]	nt	nt	nt	4.6µM*
CCN(C(=O)c1cc(Cl)ccc1OC)C1CCCCC1	23µM*	5%	-2%	18	16	?
Fc1ccc(-c2nc3ccc(Br)cn3c2Cc2cccc(F)c2)cc1	?	nt	nt	36	nt	-30%
COc1ccc(CCn2c(-c3cc([N+](=O)[O-])cc([N+](=O)[O-])c3)nc3nc4ccccc4nc32)cc1OC	23µM*	-3%	?	10	?	?
CCOc1ccccc1NC(=O)CSc1nc(=O)n(Cc2ccccn2)c2c1CCC2	-23%	1%	-5%	-11	9	-4%
COCCn1c(=O)cnc2cnc(N3CCNCC3)nc21	-13%	nt	nt	nt	nt	14%
CCCCCn1cc2c(c1-c1ccccc1Br)c(=O)n(C)c(=O)n2C	12µM*	5%	nt	nt	nt	12µM*
CCN1C(=O)[C@H]2[C@@H](c3ccc(-c4ccc(C(C)=O)cc4)cc3)N[C@@](Cc3ccccc3)(C(=O)OC)[C@H]2C1=O	?	2%	-17%	-20	37	13µM*
Cc1ccccc1CN1CCc2nc(Nc3ccc4c(c3)OCCO4)ncc2C1	21µM*	14%	nt	nt	nt	23µM*
Cc1cc(C(=O)COC(=O)c2ccc3c(c2)OCO3)c(C)n1Cc1cccs1	?	4%	?	12	-2	-15%
CCOc1ccc(/C=C2\CCC(C3CCCC3)C2=O)cc1OC (centres undefined)	?	nt	?	-16	30	?
CCCCCCn1c(=O)n2n(c1=O)[C@@H]1CN(S(=O)(=O)c3ccc(C)cc3)C[C@]1(O)[C@@H](OC(=O)Nc1cccs1)C2	26µM*	nt	nt	-52*	nt	23µM*
Cc1ccn2c(Nc3ccc4c(c3)OCCO4)c(-c3cccs3)nc2c1	?	8%	nt	nt	nt	?
CC(=O)Nc1cccc(C(=O)OC(C)C(=O)NCc2ccc3c(c2)OCO3)c1 (centres undefined)	-1%	1%	12%	22	1	-3%
Cc1nn(-c2ccccc2)c(=S)c2ccccc12	15%	-3%	9%	1	7	-3%
COc1cccc(CN(C)c2nc(-c3cccs3)nc3ccccc23)c1	21µM*	-1%	?	-18	-17	18µM*
CC(=O)N1CCN(c2ccc(NC(=O)c3ccc(N4CCCC4)c([N+](=O)[O-])c3)cc2Cl)CC1	?	3%	?	-21	-9	?

Screens: PubChem BioAssay, National Center for Advancing Translational Sciences (NCATS)
